Data from PubChem BioAssay (NCATS).
Unmarked numbers belong to inactive results. Calls follow the shape of the dose curve; as a rule, active = well fitted curve in the direction sought with a large enough effect; inconclusive = small, poorly fitted or top-dose-only effect, or another doubt; inactive = no such curve, though single readings can be large or run the other way. Residues, ends and D or L forms follow the SMILES beside them. *: point of attachment. Cbz = O=C(OCc1ccccc1)*

Assay: Validation qHTS assay for inhibitors of Activation Induced Cytidine Deaminase (AID): UDG Counterscreen signal (AID 1347427); also: 0% is about no effect
Conditions: biochemical UDG counterscreen, fluorescence signal; series mostly up to 115 µM; activity, negative = inhibition: at the top concentration
Procedure, shortened: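 Fluorescence at 560 nm excitation, 665 nm emission reports UDG signal after 250 mM NaOH (2x) addition and 30 min. Enzymes (AID 1 uM, UDG 2 U/mL, at 4/3x) preincubated 10 min with compound, then 4 h with 4x 250 nM DJC20/DJC23 substrate at room temperature.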

SMILES | activity, negative = inhibition
Oc1ccc(Cn2cc[nH]c2=S)cc1 | 15.4%
NC1(C(=O)O)CCc2cc(C(=O)O)ccc21 (stereo not drawn) | 9.15%
NC(=O)CNCCC(c1ccccc1)c1ccccc1 | 16.6%
CC(C)[C@H](NC(=O)OCc1ccccc1)C(=O)N[C@H](C=O)Cc1ccccc1 (Cbz-Val-Phe-aldehyde) | 10.1%
CCCCC[C@H](CC(=O)NO)C(=O)N[C@H](C(=O)N1CCC[C@H]1CO)C(C)C | 18.2%
Cc1ccc2c(c1)C(N1CCN(C)CC1)=Nc1cccnc1N2 | 6.43%
O[Si](CCCN1CCCCC1)(c1ccc(F)cc1)C1CCCCC1 (stereo not drawn) | -4.7%
N[C@H](C(=O)O)[C@H]1C[C@@H]1C(=O)O | 12.5%
O=C(O)Cc1ccc(O)c(O)c1 | 5.04%
Nc1nc2c(nc(Br)n2C2OC3COP(=O)(O)O[C@@H]3C2O)c(=O)[nH]1 (stereo partly drawn) | 9.01%
NS(=O)(=O)c1cccc2c1c([N+](=O)[O-])cc1nc(O)c(O)nc12 | 6.35%
COc1cccc(OC)c1OCCNCC1CSc2ccccc2O1 (stereo not drawn) | -0.0656%
COc1ccc(CCn2nnnc2C2(c3ccc(C)cc3)CC2)cc1 | 4.69%
Cn1c(=O)c2[nH]c(C3CCCC3)nc2n(C)c1=O | 6.33%
O=C(O)c1cccnc1C(=O)O | 15.4%
CSC(N)=NCCC[C@H](N)C(=O)O | 4.42%
CC(C)C[C@H](NC(=O)[C@H](O)[C@H](N)Cc1ccccc1)C(=O)O | 4.47%
Cn1c(=O)c2c(nc(/C=C/c3cccc(Cl)c3)n2C)n(C)c1=O | -5.83%
CC(C)NC[C@H](O)COc1ccc(CC(N)=O)cc1 | 0.581%

SMILES | activity, negative = inhibition
COC1(C2=NCCN2)COc2ccccc2O1 (stereo not drawn) | 6.4%
CC(=O)O[C@H]1CC2(C)[C@@H](C[C@@H](O)[C@H]3[C@@]4(C)CC[C@@H](O)[C@@H](C)[C@@H]4CC[C@@]32C)C1=C(CCC=C(C)C)C(=O)O (stereo partly drawn) | 3.42%
C[C@H](NC(=O)/C(C#N)=C/c1ccc(O)c(O)c1)c1ccccc1 | -11%
CC(=O)C(C)=O | 1.92%
CC[n+]1c(/C=C/C=C2/N(C)c3ccccc3C2(C)C)sc2ccccc21 | -3.04%
O=c1ccn([C@@H]2O[C@H](COP(=O)(O)OP(=O)(O)O)[C@@H](O)[C@H]2O)c(=O)[nH]1 | 10.6%
Nc1ccc(N2C(=O)c3ccccc3C2=O)c(Cl)c1 | 2.28%
Cc1nc2n(c(=O)c1CCN1CCC(c3noc4cc(F)ccc34)CC1)CCCC2O (stereo not drawn) | 16.8%
C[C@](Cc1ccc(O)c(O)c1)(NN)C(=O)O | 0.959%
NC[C@@H]1O[C@H](c2ccccc2)Cc2c1ccc(O)c2O | 9.31%
CSC(=N)N | 9.51%
C=C(C)C1CC=C(C(=O)O)CC1 (stereo not drawn) | 6.5%
COc1ccccc1N1CCN(CCCCNC(=O)c2ccc3ccccc3c2)CC1 | 10.9%
CC(C)Cn1c(=O)n(C)c(=O)c2[nH]cnc21 | 9.74%
CN1CCC2(CCN3CCc4c(oc5ccccc45)C3C2)N(C)C1=O (stereo not drawn) | 3.43%
COc1ccccc1N1CCN(CCN(C(=O)c2ccc(F)cc2)c2ccccn2)CC1 | 11.1%
c1ccc(C2CN3CCSC3=N2)cc1 (stereo not drawn) | -6.41%
O=C(O)C1CCCNC1 (stereo not drawn) | 0.481%
O=C(O)C1CN(CCCP(=O)(O)O)CCN1 (stereo not drawn) | 7.61%
